Compounds with a hit are over-represented: about 2.2% of the library has one in this group of screens.
HIF activator = HIF pathway transcriptional activators, primary screen, cell-based, U2OS HRE-luciferase, luminescence; U2OS HRE-luciferase reporter; normalized: DMSO 0%, desferrioxamine 100%; activation, % at 7.5 µM (by protocol); actives 0.32% (n = 300,000); AID 1910, 2009;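 active = mean activation of at least 10% of the iron chelator positive control signal, with at least half of replicates also reaching 10%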
VLA-4 inh = inhibition in human VLA-4 binding assay, primary screen, VLA-4 allosteric modulator project, MLPCN library, flow cytometry, VLA-4 expressing cells; Integrin alpha-4 (Homo sapiens), P13612; ligand binding flow cytometry; inhibition, % (about 7 µM as worked out from the volumes in the protocol); actives 0.2% (n = 330,000); AID 2557, 2010; in the data active = inhibition above about 50%
CHT inh = inhibitors of human choline transporter CHT. High affinity choline transporter 1 (Homo sapiens), Q9GZV3. CHT-expressing cells, membrane potential dye, choline response; hits give low values. B-score at 10 µM. actives 0.86% (n = 310,000);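 active = B-score over 3 SD under the library average, and starting fluorescence ratio not unusually high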;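 also: choline stimulus applied at its EC90 after an EC20 pre-addition; B-score computed on integrated fluorescence ratio after choline addition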
Target sequence (Q9GZV3 whole entry, looked up): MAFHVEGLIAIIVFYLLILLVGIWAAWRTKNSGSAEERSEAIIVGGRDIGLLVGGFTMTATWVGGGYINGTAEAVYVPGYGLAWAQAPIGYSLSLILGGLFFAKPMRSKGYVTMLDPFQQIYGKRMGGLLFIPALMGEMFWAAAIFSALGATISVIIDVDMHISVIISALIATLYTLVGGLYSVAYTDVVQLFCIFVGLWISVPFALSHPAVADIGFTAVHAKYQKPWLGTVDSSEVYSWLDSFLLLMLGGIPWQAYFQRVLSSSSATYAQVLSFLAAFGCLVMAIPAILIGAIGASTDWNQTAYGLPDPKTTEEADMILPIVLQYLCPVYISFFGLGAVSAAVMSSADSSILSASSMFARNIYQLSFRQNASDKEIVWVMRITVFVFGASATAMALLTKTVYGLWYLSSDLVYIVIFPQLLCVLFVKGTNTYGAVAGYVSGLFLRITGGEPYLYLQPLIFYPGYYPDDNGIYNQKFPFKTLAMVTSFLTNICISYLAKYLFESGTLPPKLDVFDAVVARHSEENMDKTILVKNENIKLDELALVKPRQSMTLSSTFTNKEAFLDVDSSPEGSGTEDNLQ
Platelet DG rel = inhibitors of platelet dense granule secretion, primary screen, cell-based, MLPCN, human platelets; actives 0.22% (n = 300,000); AID 1663, 2009; human platelet-rich plasma, SFLLRN dense granule ATP release, luminescence; inhibition, %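 (compounds screened at 7.5 µM in platelet-rich plasma)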;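 active = mean replicate score, as percent of positive control, at or above 50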
CHT PAM = CHT positive allosteric modulators, primary screen, cell-based, membrane potential dye, choline EC20 | High affinity choline transporter 1 (Homo sapiens), Q9GZV3 | CHT-expressing cells; hits give high values; LV-AA mutant CHT in HEK293 cells | B-score at 10 µM | actives 0.49% (n = 310,000) | AID 488977, 2010;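 active = initial fluorescence not abnormally high and integrated response B-score, plate-corrected, over 3 SD above library mean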
AI-2 QS mod = Vibrio harveyi AI-2 quorum sensing modulators, primary screen, JMH597 strain, luminescence/OD600 ratio | Vibrio harveyi JMH597 AI-2 luminescence/OD600 ratio, 9 h; hits give low values; strain lacks LuxN and CqsS sensors; 0 = neutral-control median | activity change, % at 7.5 µM | actives 0.4% (n = 300,000) | AID 2094, 2009; in the data active = activity change below about -75%, passing the limit was not always enough;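 also: luminescence divided by OD600 gain over 9 h not by final OD600 alone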
VLA-4 allo CP = retest of VLA-4 allosteric modulators, confirmation, cell-based, cherry-picked plates, U937, HUTS-21 LIBS antibody | U937 cells, HUTS-21 LIBS mAb binding, flow cytometry; LDV ligand present at threefold Kd | inhibition, % at 6.7 µM | actives 2% (n = 1,300) | shares compounds with VLA-4 inh | AID 2813, 2010; in the data active = inhibition above about 40%;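 also: 0% = ligand without compound and 100% = no ligand background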
* = called active by the depositor; i = inactive; / = no result given.

SMILES | HIF activator | VLA-4 inh | CHT inh | Platelet DG rel | CHT PAM | AI-2 QS mod | VLA-4 allo CP
COCCNC(=O)/C(C#N)=C/c1ccc(O)cc1 | 0.6 | 1.8 | i | 85.6* | i | 8.8 | -0.9
CCc1cccc(C)c1NC(=O)COC(=O)c1cc([N+](=O)[O-])ccc1N1CCOCC1 | -0.4 | 2.5 | i | 16.8 | i | 9.5 | /
CN(C)c1cccc(C(=O)OCC(=O)N(C)c2ccccc2)c1 | 0.4 | -7.6 | i | 1.3 | i | 21.8 | 0.0
CC(C#N)(NC(=O)CN1CCN(S(=O)(=O)c2ccc(Br)cc2Cl)CC1)C1CC1 (centres undefined) | / | 37.0 | / | / | / | / | /
CCOC(CNC(=O)c1ccc2c(c1)ncn2-c1ccccc1OC)OCC | -1.9 | 4.6 | i | -2.6 | i | -6.7 | /
COc1cc(C(=O)NC(C)c2cc(C)ccc2C)ccc1OCC(=O)N1CCOCC1 (centres undefined) | / | 0.0 | / | / | / | / | /
CNc1nc(N(C)C)nc(N(C)C)n1 | -0.5 | 58.5* | i | -0.6 | i | 21.2 | -5.0
Cc1cc(C)n(-c2nc(Nc3ccccc3C)nc(-n3nc(C)cc3C)n2)n1 | -0.4 | -2.4 | i | 18.1 | i | 30.6 | /
CCOc1ccccc1C1CC(=O)Nc2cc(OC)c(OC)c(OC)c21 (centres undefined) | 0.1 | 6.9 | i | -1.1 | i | -16.0 | -2.1
CCc1ccc(CN2CCC(n3nccc3NC(=O)Cc3ccccc3)CC2)o1 | -0.3 | 0.5 | i | 0.8 | i | 38.3 | /
O=C(NCCCNc1ccc(C(F)(F)F)cc1[N+](=O)[O-])c1cc(F)c(F)cc1Cl | 0.0 | 94.2* | i | -0.3 | i | 6.9 | 11.7
CN(C)CCOc1ccc(-c2c(-c3ccccc3)sc3ccccc23)cc1 | / | 70.3* | / | / | / | / | 30.4
COc1ccccc1N1C(=O)c2cccc3c(C(=O)O)ccc(c23)C1=O | -0.3 | -5.3 | i | -1.6 | i | 16.1 | /
COc1ccc(OCc2nnc(SCC(=O)Nc3ccccc3Cl)o2)cc1 | -0.5 | -5.9 | i | 1.8 | i | 12.0 | /
Nc1cc(N)nc(SCC(=O)NCc2ccc3c(c2)OCO3)n1 | / | 1.7 | / | / | / | / | /
Cc1cc(=O)oc2cc(OC(C)C(=O)NCCCN3CCCC3=O)c(Cl)cc12 (centres undefined) | 0.3 | 51.8* | i | -9.6 | i | 11.3 | -3.5
O=C(Nc1ccc(Cl)c(Cl)c1)Nc1ccccc1O | 1.0 | -26.6 | i | 3.9 | i | / | -35.5
COc1ccc(Cl)cc1NC(=O)COC(=O)C1=NNC(=O)CC1 | / | 3.2 | / | / | / | / | /
CCCCCCCCOC(=O)c1ccc(N)cc1 | -0.1 | 49.6* | i | -0.4 | i | 24.3 | 7.2
CC(=O)Nc1ccc2c(c1)NC(=O)CC2 | 0.2 | -5.3 | i | 5.1 | i | 20.7 | /
O=C(O)CC/C(=N/NC(=O)c1cccs1)c1ccccc1 | 3.1 | 18.4 | i | 0.4 | i | 28.3 | /
COc1ccc(N(CC(=O)Nc2ccc(F)c(F)c2)S(=O)(=O)c2c(C)n[nH]c2C)cc1 | -0.4 | 4.1 | i | 13.4 | i | 12.5 | -0.2
CCOc1cc(/C=C2\C(=N)N3N=C(S(C)(=O)=O)SC3=NC2=O)ccc1OCCOc1cccc(OC)c1 | -6.1 | 42.8 | i | -4.4 | i | 13.2 | -13.4
COc1cccc(OC)c1OCCCCc1c(C)n[nH]c1C | 0.7 | 58.6* | i | -1.4 | i | 21.3 | 2.6
CCC(C)(C)C1CCC(=NNc2nc3ccccc3[nH]2)CC1 (centres undefined) | 4.1 | 11.4 | i | 7.3 | i | 11.3 | /
